The values below come from PubChem BioAssay (NCI).

Where “and” joins values, the source holds several entries; their conditions need not be identical. Identical values can stand only once. The panel holds about 83,000 compounds, 20% with a hit somewhere; the sample as a whole holds those more often.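 Activity criterion: percent growth below 10, measured after cells in 96-well plates were exposed to a single compound concentration for 48 hours.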 Values without a mark were called inactive. Calls of active or inactive are those of the source.

What all share (experiment): NCI-60 one-dose screen, 48 h (100 = growth as untreated, 0 = no growth, -100 = all killed)
For one assay, the system named is NCI-H23 lung. Particulars: 10 µM.
The test system of another assay is NCI-H226 lung. Particulars: 10 µM.
Another assay concerns NCI-H322M lung. Particulars: 10 µM.
The next assay has as its system HOP-62 NSCLC. Particulars: 10 µM.
In a further assay the test system is NCI-H460 lung. Particulars: 10 µM.
The next assay deals with HOP-92 NSCLC. The following applies: 10 µM.
In a further assay the test system is NCI-H522 lung. Particulars: 10 µM unless noted.
Another assay deals with A549/ATCC NSCLC. The following applies: 10 µM.
The next assay deals with 786-0 renal. The following applies: 10 µM.
A further assay concerns COLO 205 colon. The following applies: 10 µM.
A further assay has as its system DU-145 prostate. The following applies: 10 µM unless noted.
The test system of a further assay is K-562 leukemia. Particulars: 10 µM.
The next assay concerns MALME-3M melanoma. The following applies: 10 µM.
Another assay relates to MDA-MB-231 breast. Particulars: 10 µM.
A further assay relates to RXF 393 renal. The following applies: 10 µM unless noted.
For another assay, the system named is SF-268 CNS. The following applies: 10 µM.
A further assay has as its system SF-295 CNS. Particulars: 10 µM.
The subject of a further assay is SF-539 CNS. The following applies: 10 µM.
In another assay the test system is UACC-257 melanoma. Particulars: 10 µM.
In another assay the test system is M14 melanoma. The following applies: 10 µM.

Consider `CCN(CC)c1ccc(NC(C(=O)c2ccccc2)c2ccccc2)cc1` (stereo not drawn), for which the growth was 44.4% in the assay on NCI-H23 lung; 60.1% in the assay with NCI-H226 lung; 82.9% in the assay on NCI-H322M lung; 123% in the assay with HOP-62 NSCLC; 80.4% in the assay on NCI-H460 lung; 73.7% in the assay on HOP-92 NSCLC. The growth in the assay with NCI-H522 lung was 21.8%; in the assay on A549/ATCC NSCLC, 92.5%; in the assay with 786-0 renal it was -57.1% (active); in the assay on COLO 205 colon, 20.5%; in the assay with DU-145 prostate it was 24.4%; in the assay on K-562 leukemia, 10.4%. For the same compound, the growth with MALME-3M melanoma was 28.7%; in the assay on MDA-MB-231 breast it was -34.1% (active); in the assay with RXF 393 renal it was 4.61% (active); in the assay on SF-268 CNS, -22.8% (active); with SF-295 CNS, 61.2%; in the assay with SF-539 CNS it was -50.1% (active). Further, the figures for the growth in the assay with UACC-257 melanoma and with M14 melanoma were 68.3% and 22.8%, respectively.

For `CN(C)C(=S)SC(=S)N(C)C`, the growth with NCI-H23 lung is 92.1% and 108%; in the assay on NCI-H226 lung it was 104%; in the assay with NCI-H322M lung it was 101% and 86%; in the assay on HOP-62 NSCLC it was 112% and 103%; in the assay with NCI-H460 lung it was 98.7% and 91.3%; in the assay with HOP-92 NSCLC it was 97.9% and 108%. Also, the growth is 77.4% and 61.1% with NCI-H522 lung; 95.9% and 86.6% in the assay with A549/ATCC NSCLC; 96.7% and 105% with 786-0 renal; 81.5% and 49.1% in the assay on COLO 205 colon; 108% and 104% with DU-145 prostate; 58% and 75.7% in the assay on K-562 leukemia. Moreover, the growth is 84.7% and 85% in the assay on MALME-3M melanoma; 105% and 122% with MDA-MB-231 breast; 108% and 109% in the assay on RXF 393 renal; 107% and 95.8% with SF-268 CNS; 100% and 101% with SF-295 CNS; 93.5% and 101% with SF-539 CNS. For the same compound, the growth in the assay on UACC-257 melanoma is 96.5% and 77.5%; in the assay on M14 melanoma it was 90.5% and 93%.

As to `O=C1NC(=O)c2cc([N+](=O)[O-])ccc21`, the growth in the assay with NCI-H23 lung was 105%; in the assay on NCI-H226 lung, 97.7%; with NCI-H322M lung it was 99%; in the assay with HOP-62 NSCLC, 101%; in the assay with NCI-H460 lung, 105%; in the assay with HOP-92 NSCLC, 82.3%. Further, the growth was 102% with NCI-H522 lung; 107% in the assay on A549/ATCC NSCLC; 112% in the assay on 786-0 renal; 111% in the assay with COLO 205 colon; 112% with DU-145 prostate; 119% with K-562 leukemia. Further, the growth in the assay on MALME-3M melanoma is 106%; in the assay with MDA-MB-231 breast it was 107%; in the assay with RXF 393 renal it was 108%; with SF-268 CNS, 106%; in the assay on SF-295 CNS, 101%; with SF-539 CNS, 101%. In addition, the growth with UACC-257 melanoma was 104%; in the assay with M14 melanoma it was 118%.

On to `CC(=O)Nc1cc(C)ccc1C`, for which the growth with NCI-H23 lung is 95.1%; with NCI-H226 lung it was 98.7%; in the assay on NCI-H322M lung it was 96%; with HOP-62 NSCLC it was 107%; in the assay with NCI-H460 lung it was 106%; in the assay on HOP-92 NSCLC, 106%. The growth in the assay on NCI-H522 lung was 96.1%; with A549/ATCC NSCLC, 100%; in the assay with 786-0 renal, 106%; with COLO 205 colon, 102%; in the assay with DU-145 prostate, 112%; in the assay with K-562 leukemia it was 102%. The growth with MALME-3M melanoma is 92.9%; in the assay with MDA-MB-231 breast it was 112%; in the assay on RXF 393 renal, 105%; in the assay on SF-268 CNS it was 101%; in the assay with SF-295 CNS it was 101%; with SF-539 CNS, 96.8%. The growth with UACC-257 melanoma and with M14 melanoma was 101% each time.

`COc1cccc2c1C(=O)c1c(O)c3c(c(O)c1C2=O)C[C@@](O)(C(C)=O)C[C@@H]3OC1CC(N)C(O)C(C)O1` (stereo partly drawn): the growth is -40.5% (active) with NCI-H23 lung; -6.94% (active) in the assay on NCI-H226 lung; 3.64% (active) with NCI-H322M lung; -26.1% (active) in the assay with HOP-62 NSCLC; -25.3% (active) with NCI-H460 lung; -25.2% (active) in the assay with HOP-92 NSCLC. Besides, the growth is -52% (active) with NCI-H522 lung; -29.9% (active) in the assay with A549/ATCC NSCLC; -18.5% (active) with 786-0 renal; -54.3% (active) in the assay with COLO 205 colon; -11.4% (active) in the assay on DU-145 prostate; -49.5% (active) in the assay with K-562 leukemia. In addition, the growth in the assay with MALME-3M melanoma is -77.1% (active); in the assay on MDA-MB-231 breast, -17.9% (active); with RXF 393 renal, -46.9% (active); in the assay with SF-268 CNS, -14.5% (active); in the assay on SF-295 CNS, -26.9% (active); in the assay with SF-539 CNS it was -70.9% (active). In addition, the growth in the assay with UACC-257 melanoma was -33.3% (active).

On to `OCC(O)C(O)C(O)C(/C=N/Nc1ccccc1)=N/Nc1ccccc1` (stereo not drawn), for which the growth was 93.1% in the assay on NCI-H23 lung; 91.4% in the assay with NCI-H226 lung; 68.9% in the assay on NCI-H322M lung; 70.2% with HOP-62 NSCLC; 89.9% in the assay on NCI-H460 lung; 75.1% in the assay with HOP-92 NSCLC. The growth in the assay on NCI-H522 lung is 55.5%; with A549/ATCC NSCLC it was 87.3%; in the assay with 786-0 renal it was 107%; in the assay on COLO 205 colon it was 96.5%; with DU-145 prostate, 89.1%; in the assay on K-562 leukemia, 67.1%. Besides, the growth in the assay with MALME-3M melanoma is 101%; with MDA-MB-231 breast, 79.7%; with RXF 393 renal it was 86.7%; in the assay on SF-268 CNS it was 75.5%; in the assay with SF-295 CNS it was 83.6%; in the assay with SF-539 CNS, 91.3%. The values for the growth in the assay on UACC-257 melanoma and in the assay with M14 melanoma were 104% and 87.5%, respectively.

Take `CSC1SCC2C(=O)N(C)C(C(C)C)C(=O)OCC(NC(=O)c3cnc4ccccc4n3)C(=O)NC(C)C(=O)N(C)C1C(=O)N(C)C(C(C)C)C(=O)OCC(NC(=O)c1cnc3ccccc3n1)C(=O)NC(C)C(=O)N2C` (stereo not drawn): the growth in the assay with NCI-H23 lung is -28.2% (active); in the assay on NCI-H226 lung, -5.57% (active); in the assay with NCI-H322M lung, 9.51% (active); in the assay with HOP-62 NSCLC, -12.4% (active); in the assay with NCI-H460 lung, 4.33% (active); in the assay on HOP-92 NSCLC it was -20.3% (active). The growth with NCI-H522 lung was -16.1% (active); in the assay with A549/ATCC NSCLC, -15.2% (active); in the assay on 786-0 renal, -10.6% (active); with COLO 205 colon it was -45.3% (active); with DU-145 prostate, -19.5% (active); with K-562 leukemia, -61.8% (active). For the same compound, the growth is -23.1% (active) in the assay with MALME-3M melanoma; -8.05% (active) with MDA-MB-231 breast; -0.0463% (active) in the assay on RXF 393 renal; -2.43% (active) in the assay with SF-268 CNS; -22.3% (active) in the assay on SF-295 CNS; -52.9% (active) in the assay on SF-539 CNS. For the same compound, the growth in the assay on UACC-257 melanoma was -13.6% (active).
